Data published in PubChem BioAssay (NCATS).
Records with an inconclusive call do not appear. The source made the active and inactive calls. Calls come from the whole dose curve; as a rule, active = well fitted inhibition curve with a large enough effect; inconclusive = small, poorly fitted or top-dose-only effect; inactive = flat fitted curve, though single readings scatter.

Tests used:
Assay in all cases: qHTS profiling for inhibitors of Plasmodium falciparum proliferation (AID 504749); note: nearly all actives have a fitted effect of over 60% in size
Conditions in all cases: P. falciparum in erythrocytes, SYBR Green DNA, 72 h; series mostly up to 28.7 µM
CP238 = tested on: CP238
Method in brief: (§1)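 Each compound contacts P. falciparum-infected red blood cells for 72 h at 37 C; lysis buffer (Tris, EDTA, saponin, Triton X, SYBR Green I) is added and fluorescence measured next morning; values normalized to controls.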

CP247 = tested on: CP247
Method in brief: as §1

CP250 = tested on: CP250
Method in brief: as §1

CP252 = tested on: CP252
Method in brief: as §1

CP256 = tested on: CP256
Method in brief: as §1

CP262 = tested on: CP262
Method in brief: as §1

CP265 = tested on: CP265
Method in brief: as §1

CP266 = tested on: CP266
Method in brief: as §1

CP268 = tested on: CP268
Method in brief: as §1

CP269 = tested on: CP269
Method in brief: as §1

CP297 = tested on: CP297
Method in brief: as §1

CP305 = tested on: CP305
Method in brief: as §1

CP315 = tested on: CP315
Method in brief: as §1

CP325 = tested on: CP325
Method in brief: as §1

CP329 = tested on: CP329
Method in brief: as §1

DIV17 = tested on: DIV17
Method in brief: as §1

DIV30 = tested on: DIV30
Method in brief: as §1

Dd2 = tested on: Dd2
Method in brief: as §1

ECU = tested on: ECU
Method in brief: as §1

FAB9 = tested on: FAB9
Method in brief: as §1

JCK = tested on: JCK
Method in brief: as §1

N140 = tested on: N140
Method in brief: as §1

P94_40 = tested on: P94_40
Method in brief: as §1

PC15 = tested on: PC15
Method in brief: as §1

PC26 = tested on: PC26
Method in brief: as §1

PC49 = tested on: PC49
Method in brief: as §1

SC27B = tested on: SC27B
Method in brief: as §1

TAB113 = tested on: TAB113
Method in brief: as §1

Measured: Potency
Potency is the fitted concentration of half-maximal effect.

CN(C)[C@H]1C(=O)C(C(N)=O)=C(O)[C@]2(O)C(=O)C3=C(O)c4c(O)cccc4[C@@](C)(O)[C@H]3C[C@@H]12
inactive: CP238 | CP247 | CP250 | CP252 | CP256 | CP262 | CP265 | CP266 | CP268 | CP269 | CP297 | CP305 | CP315 | CP325 | CP329 | DIV17 | DIV30 | ECU | FAB9 | JCK | N140 | P94_40 | PC15 | PC26 | PC49 | SC27B | TAB113
active: Dd2 1780 nM
